The source of these data is PubChem BioAssay (NCI).

This is part of a sample that, as a whole, favours compounds with a hit. Of some 79,000 tested, about 15% had one in any assay. Unmarked numbers belong to inactive results. Activity calls are given as the source filed them. No stated cut-off is given here; in the data, active means growth inhibition above about 70%; inactive means the rest.

Assay [1] in a line: NCI Yeast Anticancer Drug Screen. Data for the rad50 strain (AID 155).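 Further: 0% = growth of vehicle-only cultures of the same strain.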 The conditions noted are these: S. cerevisiae rad50 strain growth inhibition; at 50.0 µM; stronger effect = higher value. The gist of the method: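 Cells are treated with compound, grown, and their growth is then scored against vehicle-only cultures of the same repair-deficient yeast strain.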
Assay [2] is described as follows: NCI Yeast Anticancer Drug Screen. Data for the mec2-1 strain (AID 157). To be noted: S. cerevisiae mec2-1 strain, at 50.0 µM, stronger effect = higher value. The gist of the method: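 Yeast mec2-1 mutant treated with compound. Readout: growth inhibition vs vehicle controls.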
Assay [3] in a line: NCI Yeast Anticancer Drug Screen. Data for the sgs1 mgt1 strain (AID 161).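 Further: 0% = growth of cultures given vehicle only.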 To be noted: S. cerevisiae sgs1 mgt1 strain, at 50.0 µM, stronger effect = higher value. The gist of the method:
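Genetically altered yeast, compound exposure, growth inhibition relative to vehicle.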

A short description of assay [4]: NCI Yeast Anticancer Drug Screen. Data for the cln2 rad14 strain (AID 165).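 Further: 0% = growth equal to vehicle treated cultures.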 The conditions noted are these: S. cerevisiae cln2 rad14 strain, at 50.0 µM, stronger effect = higher value. The gist of the method: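 cln2 rad14 yeast strain; compound exposure; growth inhibition read vs vehicle controls.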
Assay [5] in a line: NCI Yeast Anticancer Drug Screen. Data for the bub3 strain (AID 167). The conditions noted are these: S. cerevisiae bub3 mutant strain, at 50.0 µM, stronger effect = higher value. The gist of the method:
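Part of a panel of yeast mutants defective in DNA damage repair or cell cycle regulation. Each strain is grown with compound, and inhibition is calculated relative to solvent-treated cultures.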

Assay [6] can be described thus: NCI Yeast Anticancer Drug Screen. Data for the mlh1 rad18 strain (AID 175). The conditions noted are these: S. cerevisiae mlh1 rad18 strain growth inhibition; at 50.0 µM; stronger effect = higher value. The gist of the method: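 Yeast w/ defined DNA-repair lesions; compound exposure; growth vs vehicle controls → % inhibition.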

Consider `NC(CCCc1ccc(N(CCCl)CCCl)cc1)C(=O)O` (stereo unspecified), for which the growth inhibition in assay [1] is -1.55%; in assay [2], -3.45%; in assay [3], 8.75%; in assay [4] it was -52.7%; in assay [5], -6.15%; in assay [6], -8.3%.

In the case of `Cc1cc(Cl)ccc1N`, the growth inhibition in assay [1] was 32.4%; in assay [2], 6.1%; in assay [3], 0.65%; in assay [4], 12.2%; in assay [5] it was 24.4%; in assay [6] it was 21.4%.

For `CCCCN(CCCC)CC(O)c1ccc(Br)cc1` (stereo unspecified), the growth inhibition in assay [1] is 33.5%; in assay [2] it was 15.4%; in assay [3], 54%; in assay [4], 16.7%; in assay [5], 28.9%; in assay [6], 44.1%.

Consider `O=P1(N(CCCl)CCCl)Nc2cc3ccccc3cc2N1`, for which the growth inhibition is -5.65% in assay [1]; -15.7% in assay [2]; -4.45% in assay [3]; -108% in assay [4]; -15.5% in assay [5]; -14.6% in assay [6].

As for `COc1cc2c(cc1OC)C1CC(OC(=O)c3ccccc3)(c3nccc4cc(OC)c(OC)cc34)CCN1CC2` (stereo unspecified), the growth inhibition in assay [1] is 26.9%; in assay [2] it was 13.9%; in assay [3], 20.6%; in assay [4], 4.95%; in assay [5], -0.8%; in assay [6], 32.5%.

For the molecule `NC(=O)C(Cl)(Cl)CCl`, the growth inhibition in assay [1] is 14.7%; in assay [2], -34.5%; in assay [3], -12.4%; in assay [4] it was 1.5%; in assay [5] it was -2.5%; in assay [6], 6.65%.

Turning to `NC(Cc1ccc(Cl)cc1)P(=O)(O)O` (stereo unspecified), the growth inhibition in assay [1] is 7.7%; in assay [2], -4.35%; in assay [3], -6.75%; in assay [4] it was -53.9%; in assay [5], -12.1%; in assay [6], -16.1%.

As for `CC(C)(C)c1ccc(O)cc1`, the growth inhibition in assay [1] is -21.1%; in assay [2] it was -29.8%; in assay [3], -18.8%; in assay [4], -9.5%; in assay [5] it was -1.45%; in assay [6] it was 8.85%.

As to `Nc1nc(N)c2n[nH]nc2n1`, the growth inhibition in assay [1] was -18.5%; in assay [2], -6.45%; in assay [3], -22.1%; in assay [4], -105%; in assay [5] it was 3.55%; in assay [6] it was -15.3%.

For the molecule `CC1=NN(c2cccc(S(=O)(=O)O)c2)C(=O)C1N=Nc1cc(Cl)cc(S(=O)(=O)O)c1O.O.[Cr]` (stereo unspecified), the growth inhibition in assay [1] is -19.4%; in assay [2], -25.1%; in assay [3], 3.1%; in assay [4], -0.7%; in assay [5] it was 8.35%; in assay [6], 9.35%.

For the molecule `C=COC(=O)NC(C(=O)O)C(C)CC` (stereo unspecified), the growth inhibition in assay [1] was 43.1%; in assay [2] it was 18.6%; in assay [3] it was 44.4%; in assay [4], 24.9%; in assay [5], -5.35%; in assay [6], 34.9%.

For `C/C=N/Nc1ccc([N+](=O)[O-])cc1[N+](=O)[O-]`, the growth inhibition in assay [1] was 10.5%; in assay [2] it was -6.35%; in assay [3], -11.8%; in assay [4] it was -14.9%; in assay [5], 3.3%; in assay [6], 16.8%.

With `Cc1ccc(O)c(Cl)c1`, the growth inhibition in assay [1] is -1%; in assay [2] it was 5.4%; in assay [3] it was -19.4%; in assay [4], -11.7%; in assay [5], 0.15%; in assay [6] it was 38%.

For the molecule `CCCCCCCCCCCCCCC(=O)[O][Hg][c]1ccccc1`, the growth inhibition in assay [1] was 99.2% (active); in assay [2], 98.9% (active); in assay [3], 99.5% (active); in assay [4] it was 99% (active); in assay [5], 99.2% (active); in assay [6], 99.1% (active).

`CCOC(=O)C1Cc2ccc(OC)cc2C2=CC(=O)CCC21` (stereo unspecified): the growth inhibition in assay [1] was -13.4%; in assay [2], -16.9%; in assay [3] it was -9.4%; in assay [4], 1.65%; in assay [5], 5.4%; in assay [6], -1.15%.

Take `CC(C)OP(=O)(CP(=O)(OC(C)C)OC(C)C)OC(C)C.[CH3][Sn]([Br])([Br])[Br]`: the growth inhibition is -27.4% in assay [1]; -23.6% in assay [2]; -32.5% in assay [3]; 6.7% in assay [4]; -19.1% in assay [5]; -23% in assay [6].

As to `CCOC(=O)Cc1ccccc1`, the growth inhibition is 24.1% in assay [1]; -5.85% in assay [2]; -1.95% in assay [3]; -2.05% in assay [4]; 9.25% in assay [5]; 23.8% in assay [6].

As to `CCCCSP(SCCCC)N1CCCCC1`, the growth inhibition in assay [1] is 94.7% (active); in assay [2] it was 89.4% (active); in assay [3], 91.3% (active); in assay [4], 31.1%; in assay [5] it was 79.8% (active); in assay [6] it was 88% (active).

In the case of `COC(=O)/C=C/[C@@H]1[C@H](C)N1S(=O)(=O)c1ccc(C)cc1` (stereo partly specified), the growth inhibition was -9.7% in assay [1]; -11.3% in assay [2]; 11.7% in assay [3]; 6.95% in assay [4]; 13.9% in assay [5]; -23.5% in assay [6].

Regarding `O=C1C2CCN(CC2)C1Cn1cnc2c(Cl)ncnc21` (stereo unspecified), the growth inhibition in assay [1] is -3.9%; in assay [2], 4.1%; in assay [3], -4.35%; in assay [4], -0.55%; in assay [5] it was -2.55%; in assay [6], -0.75%.

Regarding `CCOS(=O)OCC`, the growth inhibition in assay [1] was 19%; in assay [2], 0.35%; in assay [3], -26.1%; in assay [4], 17.9%; in assay [5], 17.6%; in assay [6] it was 9.2%.
